In PubChem BioAssay AID841 (Emory University Molecular Libraries Screening Center, 2007):
Among all 140,000 compounds or so, about 2,100 (1.5%) were called active. Rule as the data show it: active = protection mostly above about 24% (no sharp cut-off); inactive = mostly below about 26%. For the sample, actives were picked, then their nearest neighbours and some compounds at random.

Experiment: compounds protecting cells from measles virus cytopathic effect, primary screen, measles RdRp inhibitor project, single point, MLSMR library, absorbance (AID 841)
Details: Measles virus-infected cells, CPE protection, at 4 µM, stronger effect = higher value

Protection (pct of control), inactive:
CCN=C1S/C(=C\c2cc(Br)ccc2OCC(=O)OCC)C(=O)N1CC 4.59%
O=C(NC(=S)N1CCN(Cc2ccccc2)CC1)c1ccccc1 18%
CCCc1cc(=O)[nH]c(SCc2cc(=O)oc3c(C)c(C)ccc23)n1 29.1%
CCC(C)NCCOCCOc1ccc(Br)cc1C (stereo not drawn) 5.1%
CC(OC(=O)CNS(=O)(=O)/C=C/c1ccccc1)C(=O)Nc1ccc(S(=O)(=O)N2CCCC2)cc1 (stereo not drawn) 8.77%
COc1cc(-c2cc(C(=O)OCC(=O)Nc3ccc4c(c3)OCO4)c3ccccc3n2)cc(OC)c1OC 4.84%
Cc1ccc(N/C=C/C(=O)c2ccccc2)cc1C 11.4%
CC1(C)C(C=C(Cl)Cl)C1C(=O)N(Cc1ccc(Cl)cc1)C1CCS(=O)(=O)C1 (stereo not drawn) 9.24%
CCC1S/C(=N/N=C/c2ccco2)NC1=O (stereo not drawn) 7.36%
Cc1nn(C)cc1CNC(=O)Nc1ccc(Cl)cc1 8.21%
CC(C)(C)C1CCC(=NNC(=O)c2ccc(Br)o2)CC1 (stereo not drawn) 3.96%
CC(C)C(=O)Nc1ccc(C(=O)NNC(=O)c2cccs2)cc1 6.3%
Cc1ccccc1N(C(=O)Cc1cccs1)C(C(=O)NC1CCCCC1)c1cn(C)nc1C (stereo not drawn) 20.1%
CCCc1cc(=O)[nH]c(SCc2ccc(C#N)cc2)n1 2.18%
CCn1c(O)c(N=NC(=O)c2cccc(S(=O)(=O)N3CCCCC3)c2)c2ccccc21 28.2%
O=C(COC(=O)c1ccccc1)Nc1ccccc1Sc1ccccc1 6.19%
COc1ccc(NC(=O)c2sc(N3CCOCC3)nc2-c2ccccc2)c(OC)c1 7.3%
COc1ccc(Cl)cc1NC(=O)[C@@H]1CCCN1C(=O)c1cccs1 6.26%
N#CC1(NC(=O)COc2ccc3oc4ccccc4c3c2)CCCCC1 21.4%
O=C1CCCC(O)=C1N=Nc1ccc2ncsc2c1 4.07%
CN(C)CCOC(=O)C(c1ccccc1)C1(O)CCCC1 (stereo not drawn) 2.07%
Cc1cc(C(=O)CSc2nc(N)cc(=O)[nH]2)c(C)n1-c1cccc(F)c1 24.8%
CO/N=C(\N)c1ccc([N+](=O)[O-])cc1 2.5%
COc1cc(C2C(N3C(=O)c4ccccc4C3=O)C(=O)N2c2ccc(C)c(C)c2)cc(OC)c1OC (stereo not drawn) 9.11%
CCOCCCNC(=O)C(NC(=O)CNC(=O)c1ccccc1)c1ccc(C)cc1 (stereo not drawn) 7.37%
Cc1cc(C)nc(SC2CCCCC2NS(=O)(=O)c2ccc(Cl)cc2)n1 (stereo not drawn) 24.5%
Cc1ccccc1C1=NC(C(F)(F)F)(C(F)(F)F)c2c(n(-c3ccc(F)cc3)c(=O)[nH]c2=O)N1 14.5%
Cc1ccc(S(=O)(=O)N2CCOCC2)cc1C(=O)NC(=S)N(Cc1ccccc1)C(C)C 21.7%
CCCCCCCCCOC1OC(CO)C(O)C(O)C1NC(C)=O (stereo not drawn) 19.9%
CCc1ccc2nc3sc(C(=O)Nc4nnc(CC)s4)c(N)c3cc2c1 1.37%
COCCOC(=O)c1c(C)oc2cc(Br)c(OCC(N)=O)cc12 16.4%
Cc1ccc(N2C(=O)C(NC(=O)c3c(F)cccc3F)(C(F)(F)F)C3=C2CC(C)(C)CC3=O)cc1 (stereo not drawn) 5.53%
Cc1cccc(CSc2nnc(Cn3c(=O)sc4ccccc43)n2C)c1 11.3%
CCC(=O)Nc1c(S(=O)(=O)c2ccccc2)c2nc3ccccc3nc2n1Cc1ccccc1 8.35%
Cc1c(C(=O)N2CCOCC2)[nH]c2ccc(OCc3ccccc3)cc12 11.5%
Cn1nccc1CNC(=O)c1ccnn1C 24.5%
Cc1ccnc(N2CCC(C(=O)NC3CCCCCC3)CC2)n1 6.88%
Cc1cccc(C(=O)NC(=S)N2CCN(c3ccc([N+](=O)[O-])cc3)CC2)c1 6.39%

Protection (pct of control), active:
Cn1c2c(c(=O)n(C)c1=O)[C@@H]1c3c(ccc4ccccc34)OC[C@@H]1CO2 38.9%
CC(=O)COc1ccc2c(-c3ccccc3)cc(=O)oc2c1 68.7%
Cc1ccc(C(=O)NCC2CCCO2)o1 (stereo not drawn) 45.6%
CCOC(=O)c1c(C)nc(-c2ccccc2)nc1NC(=O)C(C)C 92.6%
CCOc1ccc(Br)cc1CSC(=N)N 25.8%
Oc1ccccc1/C=N/n1c(-c2cccs2)n[nH]c1=S 36.6%
Cc1ccc(NC(=O)CN(C)Cc2ccc(F)cc2)c([N+](=O)[O-])c1 64.2%
CCCCC(=O)N(c1ccc(OC)cc1)C1C=CS(=O)(=O)C1 (stereo not drawn) 43.6%
COc1ccccc1NC(=O)CSc1nc2sc(C)c(C)c2c(=O)n1Cc1ccco1 48.9%
CCOC(=O)c1c(NC(=O)c2ccc(Br)o2)sc2c1CCCC2 27.8%
